Results: the antibiotic and cytotoxicity screens of Wong et al. (2023)
The whole screen tested about 39,000 compounds, of which about 3,300 (8.5%) were called active. The sample as a whole holds a higher share of actives than the screen did.

tested on: HepG2; experiment: cytotoxicity call (relative viability < 0.9); settings: 10 µM

Compound | cytotoxicity call
CC12C=CC(=O)C=C1CCC1C2C(O)CC2(C)C1CCC2(O)C(=O)COC(=O)CCC(=O)O (stereo unspecified) | inactive
C[C@@H]1CCCCO[C@H](CN(C)C(=O)Nc2ccccc2)[C@H](C)CN([C@H](C)CO)C(=O)c2cc(NC(=O)CCC(F)(F)F)ccc2O1 | inactive
CS(=O)(=O)O.CSc1ccc2c(c1)C(N1CCN(C)CC1)Cc1ccccc1S2 (stereo unspecified) | active
COc1ccc(S(=O)(=O)N[C@@H]2C=C[C@H](CC(=O)N3CCN(c4ccccc4)CC3)O[C@H]2CO)cc1 | inactive
C[C@H]1CN([C@@H](C)CO)C(=O)Cc2cc(NC(=O)Nc3ccc(F)cc3)ccc2O[C@H]1CN(C)C(=O)Nc1ccc(C(F)(F)F)cc1 | inactive
COc1cc(OC)c2c(c1)OC(c1ccccc1)CC2=O (stereo unspecified) | inactive
C[C@@H]1CC[C@@]2(OC1)O[C@H]1C[C@H]3[C@H]4C[C@@H](O)[C@H]5C[C@@H](O[C@@H]6O[C@H](CO)[C@H](O[C@@H]7O[C@H](CO)[C@@H](O)[C@H](O[C@@H]8OC[C@@H](O)[C@H](O)[C@H]8O)[C@H]7O[C@@H]7O[C@H](CO)[C@@H](O)[C@H](O)[C@H]7O)[C@H](O)[C@H]6O)[C@H](O)C[C@]5(C)[C@@H]4CC[C@]3(C)[C@H]1[C@@H]2C | active
NCC[C@H]1CC[C@H](NC(=O)C2CCCCC2)[C@@H](CO)O1 | inactive
COc1ccc(CN(C)C[C@H]2OCCCC[C@H](C)Oc3ccc(NS(=O)(=O)c4ccccc4)cc3C(=O)N([C@H](C)CO)C[C@H]2C)cc1 | inactive
COc1ccc(S(=O)(=O)Nc2ccc3c(c2)C(=O)N([C@@H](C)CO)C[C@H](C)[C@@H](CN(C)C(=O)Nc2ccc(C(F)(F)F)cc2)OCCCC[C@H](C)O3)cc1 | active
COc1ccc([C@H]([C@H](Cc2ccccc2)OC(C)=O)N(C[C@H](/C=C/c2ccccc2)NC(=O)C(Cl)(Cl)Cl)[C@@H](Cc2ccccc2)C(OC)OC)cc1 | inactive
C[C@@H]1CN([C@H](C)CO)S(=O)(=O)c2ccc(-c3ccc(F)cc3)cc2O[C@H]1CN(C)S(C)(=O)=O | inactive
Cc1ccc(S(=O)(=O)Nc2ccc3c(c2)C(=O)N([C@@H](C)CO)C[C@H](C)[C@@H](CN(C)C(=O)NC2CCCCC2)OCCCC[C@@H](C)O3)cc1 | inactive
C[C@H](CO)N1C[C@H](C)[C@H](CN(C)Cc2ccc(-c3ccccc3)cc2)Oc2ccc(NC(=O)Nc3ccc(F)cc3)cc2C1=O | inactive
CO[C@@H]1[C@H](O[P@@](=O)(OC[C@H]2O[C@@H](n3cnc4c(N)ncnc43)C[C@@H]2O)SCOC(=O)OC(C)C)[C@@H](CO)O[C@H]1n1ccc(=O)[nH]c1=O | inactive
C[C@@H]1CCCCO[C@@H](CN(C)S(=O)(=O)c2ccc(Cl)cc2)[C@H](C)CN([C@@H](C)CO)C(=O)c2cc(NC(=O)Cc3ccccc3)ccc2O1 | inactive
CCC(=O)N1CCC(C(=O)O)CC1 | inactive
N#Cc1cccc(NCCN2CCNC2=O)n1 | inactive
CN(C)CC(=O)N[C@@H]1CC[C@H](CC(=O)O)O[C@@H]1CO | inactive
Cc1ccc(S(=O)(=O)Nc2ccc3c(c2)CC(=O)N([C@@H](C)CO)C[C@H](C)[C@H](CN(C)S(C)(=O)=O)O3)cc1 | inactive
COc1ccc(COC[C@]23N=C4SCCCN4[C@H](c4ccccc4O2)[C@H]3COC(=O)c2ccccc2)cc1 | inactive
C[C@H]1CN([C@@H](C)CO)C(=O)Cc2cc(N(C)C)ccc2O[C@H]1CN(C)S(=O)(=O)c1ccc(F)cc1 | inactive
CC=C(C)C(=O)OC1C(OC(C)=O)C2(CO)C(O)CC3(C)C(=CCC4C5(C)CCC(OC6OC(C(=O)O)C(OC7OC(CO)C(O)C(O)C7O)C(O)C6OC6OC(CO)C(O)C(O)C6O)C(C)(CO)C5CCC43C)C2CC1(C)C (stereo unspecified) | active

Compound | cytotoxicity call
C[C@H](CO)N1C[C@H](C)[C@H](CN(C)Cc2ccc(Cl)c(Cl)c2)Oc2ccc(NC(=O)Nc3cccc4ccccc34)cc2C1=O | active
COC(=O)[C@@]12CCC(C)(C)C[C@@H]1[C@@H]1C(=O)C=C3[C@]4(C)C=C(C#N)C(=O)C(C)(C)[C@H]4CC[C@]3(C)[C@@]1(C)CC2 | active
CO[C@H]1CN(C)C(=O)c2cc(NC(=O)Nc3ccccc3)ccc2OC[C@@H](C)N(C(=O)CN(C)C)C[C@@H]1C | inactive
C[C@H]1CN([C@@H](C)CO)C(=O)Cc2cc(NC(=O)Cn3cnnn3)ccc2O[C@H]1CN(C)Cc1ccc(-c2ccccc2)cc1 | inactive
C[C@H](CO)N1C[C@H](C)[C@@H](CN(C)C(=O)Nc2ccc(C(F)(F)F)cc2)Oc2ccc(NC(=O)CCCCCC(=O)Nc3ccccc3N)cc2C1=O | inactive
C[C@@H]1CN([C@@H](C)CO)C(=O)c2cc(NS(=O)(=O)c3cccs3)ccc2O[C@@H](C)CCCCO[C@@H]1CN(C)C(=O)NC1CCCCC1 | inactive
COc1ccc(S(=O)(=O)Nc2ccc3c(c2)CC(=O)N([C@H](C)CO)C[C@H](C)[C@H](CN(C)S(=O)(=O)c2ccc(OC)cc2)O3)cc1 | inactive
CN(C)C(CCOc1cccc2ccccc12)c1ccccc1.Cl (stereo unspecified) | active
COc1ccc(NC(=O)Nc2ccc3c(c2)C(=O)N([C@H](C)CO)C[C@@H](C)[C@H](CN(C)Cc2ccccc2)OCCCC[C@@H](C)O3)cc1 | active
Cc1noc(C)c1NC(=O)N(C)C[C@@H]1Oc2c(NS(=O)(=O)c3cn(C)cn3)cccc2C(=O)N([C@H](C)CO)C[C@H]1C | inactive
C[C@@H]1O[C@@H](O[C@H]2[C@H](O)[C@@H](O)[C@H](OC[C@H]3O[C@@H](OC(=O)[C@]45CCC(C)(C)C[C@@H]4C4=CC[C@H]6[C@@]7(C)CC[C@H](O[C@H]8OC[C@H](O)[C@H](O)[C@H]8O[C@H]8O[C@@H](C)[C@H](O)[C@@H](O)[C@H]8O)[C@@](C)(CO)[C@@H]7CC[C@@]6(C)[C@]4(C)CC5)[C@H](O)[C@@H](O)[C@@H]3O)O[C@@H]2CO)[C@H](O)[C@H](O)[C@H]1O | inactive
C[C@H]1CN([C@@H](C)CO)C(=O)Cc2cc(NC(=O)Nc3cccc(C(F)(F)F)c3)ccc2O[C@H]1CN(C)S(=O)(=O)c1ccc(Oc2ccccc2)cc1 | active
C[C@@H]1CN([C@H](C)CO)C(=O)Cc2cc(NC(=O)Nc3cccc4ccccc34)ccc2O[C@@H]1CN(C)C(=O)NC1CCCCC1 | inactive
C[C@H](CO)N1C[C@H](C)[C@H](CN(C)S(C)(=O)=O)Oc2ccc(NS(=O)(=O)c3cccs3)cc2CC1=O | inactive
CC(C)C(=O)N1CC[C@H]2CN(CC(=O)N(C)C)S(=O)(=O)[C@@H]2CC1 | inactive
O=C(C[C@H]1CC[C@H]2[C@@H](COC[C@@H](O)CN2Cc2cc(F)ccc2F)O1)N[C@@H]1CCN(Cc2ccccc2)C1 | inactive
COCC(=O)Nc1ccc2c(c1)C(=O)N(C)C[C@@H](OC)[C@H](C)CN(C(=O)Nc1ccccc1F)[C@H](C)CO2 | inactive
Nc1ncnc2c1ncn2[C@@H]1C=C[C@H](CO)O1 | inactive
C[C@@H]1CN([C@@H](C)CO)C(=O)Cc2cc(NC(=O)Nc3ccc4c(c3)OCO4)ccc2O[C@H]1CN(C)Cc1ccc(C(=O)Nc2ccccc2N)cc1 | inactive
CN1CCN(C(=O)C[C@@H]2C=C[C@@H](NC(=O)Nc3ccccc3F)[C@H](CO)O2)CC1 | inactive
C[C@@H]1CCCCO[C@H](CN(C)C(=O)Nc2ccccc2)[C@H](C)CN([C@@H](C)CO)C(=O)c2cc(NS(=O)(=O)c3cccs3)ccc2O1 | inactive
C[C@@H]1CC[C@@]2(OC1)O[C@H]1C[C@H]3[C@H]4CC=C5C[C@@H](O[C@@H]6O[C@H](CO)[C@@H](O[C@@H]7O[C@@H](C)[C@H](O)[C@@H](O)[C@H]7O[C@@H]7O[C@@H](C)[C@H](O)[C@@H](O)[C@H]7O)[C@H](O)[C@H]6O)CC[C@]5(C)[C@@H]4CC[C@]3(C)[C@H]1[C@@H]2C | active
COCC(=O)Nc1ccc2c(c1)[C@@H]1C[C@@H](CC(=O)N3CCOCC3)O[C@H](CO)[C@@H]1O2 | inactive
